Shown are actives, neighbours in structure and some others; about 3.5% of the full set was active somewhere.
BoNT A protease – BoNT/A light chain protease inhibitors, primary screen, biochemical, flow cytometry, MLPCN library; multiplex microsphere protease substrate cleavage; inhibition, % at 10 µM; 360,000 compounds, 0.17% hits; note: plate controls were buffer without enzyme for full effect and enzyme alone for no effect
Bead autofluor – compound fluorescence in toxin protease inhibitor counterscreen; compound autofluorescence counterscreen, microsphere flow cytometry; stronger effect = higher value; fluorescence intensity (concentration not given with the values); 360,000 compounds, 3.1% hits; AID 624483; in the data active = fluorescence intensity above about 16000; inconclusive = no clear call, values can overlap the other calls
BoNT-F LC inh – BoNT/F light chain protease inhibitors, primary screen, biochemical, flow cytometry, MLPCN library | Botulinum neurotoxin type F light chain protease (Clostridium botulinum) | Multiplex microsphere protease cleavage assay | inhibition, % at 10 µM | 360,000 compounds, 0.22% hits | AID 588497, 2011; in the data active = inhibition above about 35%, passing the limit was not always enough; inconclusive = no clear call, values can overlap the other calls; note: plate controls were buffer without enzyme for full effect and enzyme alone for no effect
Anthrax LF inh2 – Bacillus anthracis LF protease inhibitors, primary screen, biochemical, multiplex microsphere, MLPCN library; multiplex microsphere protease cleavage assay; inhibition, % at 10 µM; 360,000 compounds, 0.12% hits; Lethal factor (Bacillus anthracis), P15917; AID 588501, 2011; note: plate controls were buffer without enzyme for full effect and enzyme alone for no effect
Target sequence (P15917 whole entry, looked up): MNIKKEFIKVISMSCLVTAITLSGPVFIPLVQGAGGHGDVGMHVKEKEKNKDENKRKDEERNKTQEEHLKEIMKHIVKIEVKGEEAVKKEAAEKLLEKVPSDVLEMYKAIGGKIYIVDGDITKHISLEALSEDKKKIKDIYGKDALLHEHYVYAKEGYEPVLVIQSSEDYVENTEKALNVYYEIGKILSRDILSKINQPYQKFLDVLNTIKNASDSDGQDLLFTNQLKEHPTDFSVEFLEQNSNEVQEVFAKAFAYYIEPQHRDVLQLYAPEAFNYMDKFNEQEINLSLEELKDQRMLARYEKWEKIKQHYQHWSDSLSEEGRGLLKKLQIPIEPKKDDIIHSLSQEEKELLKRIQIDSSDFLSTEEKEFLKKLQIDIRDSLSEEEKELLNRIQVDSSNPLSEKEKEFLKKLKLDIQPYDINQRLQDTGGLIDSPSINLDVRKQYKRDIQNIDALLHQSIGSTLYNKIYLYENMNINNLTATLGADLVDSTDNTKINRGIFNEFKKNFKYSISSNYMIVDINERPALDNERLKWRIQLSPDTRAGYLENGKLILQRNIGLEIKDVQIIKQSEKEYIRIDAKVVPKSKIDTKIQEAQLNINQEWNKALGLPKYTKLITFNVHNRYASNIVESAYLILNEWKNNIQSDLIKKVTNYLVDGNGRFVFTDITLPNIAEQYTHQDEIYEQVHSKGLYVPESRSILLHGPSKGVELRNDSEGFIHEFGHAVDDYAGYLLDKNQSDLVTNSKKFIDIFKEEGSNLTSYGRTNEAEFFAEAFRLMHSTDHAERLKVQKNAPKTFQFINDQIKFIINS
* hit, by the source's call. Cut-off read from the data, not from the text of the source, unless noted: active = inhibition above about 30%; inconclusive = no clear call, values can overlap the other calls; inactive = below that.

Results for CCC(C)(C(=O)NC1CCCCC1)N(C(=O)c1cnccn1)c1c(C)n(C)n(-c2ccccc2)c1=O (stereo not drawn) ?
BoNT A protease: inconclusive; Bead autofluor: 21469*; BoNT-F LC inh: -2; Anthrax LF inh2: 0

What do the screens show for `O=C(NCC1CC1)c1cccs1`?
BoNT A protease: 0; Bead autofluor: 4832; BoNT-F LC inh: -14; Anthrax LF inh2: -9

How did CCOC(=O)N1CCN(C(=O)c2ccc(OC)c(OC)c2)CC1 do in these assays?
BoNT A protease: 1; Bead autofluor: 4292; BoNT-F LC inh: -8; Anthrax LF inh2: -4

How did CCC(C)c1ccc(NC(=O)CC(C)=O)cc1 (stereo not drawn) do in these assays?
BoNT A protease: inconclusive; Bead autofluor: 22794*; BoNT-F LC inh: -3; Anthrax LF inh2: -2

How did CCn1cc(C(=O)N2CCCC(CO)(Cc3ccccc3C)C2)cn1 (stereo not drawn) do in these assays?
BoNT A protease: -1; Bead autofluor: 5667; BoNT-F LC inh: 5; Anthrax LF inh2: -4

Results for Cc1ccc(Oc2cnc3ccccc3n2)cc1 ?
BoNT A protease: inconclusive; Bead autofluor: 20600*; BoNT-F LC inh: -2; Anthrax LF inh2: -4

Results for CCCCc1nnc(NC(=O)c2ccc3c(=O)n4c(nc3c2)CCC4)s1 ?
BoNT A protease: 0; Bead autofluor: 5984; BoNT-F LC inh: -2; Anthrax LF inh2: 2

How did COc1ccc(CN2C(=O)c3cccnc3C2=O)cc1S(=O)(=O)N(C)c1cccc(C)c1 do in these assays?
BoNT A protease: 0; Bead autofluor: 6116; BoNT-F LC inh: 0; Anthrax LF inh2: -2

Results for CCC(NC(=O)c1cccc(Cn2cc([N+](=O)[O-])cn2)c1)c1ccc(C(C)C)cc1 (stereo not drawn) ?
BoNT A protease: -1; Bead autofluor: 10294; BoNT-F LC inh: -8; Anthrax LF inh2: -4

What do the screens show for `COc1ccc(OCC(=O)Nc2ccccc2OC)cc1`?
BoNT A protease: -2; Bead autofluor: 8411; BoNT-F LC inh: -14; Anthrax LF inh2: -4

What do the screens show for `Cc1[nH]c(=O)nc(NN=Cc2ccc(Cl)cc2)c1C(=O)Nc1ccc(Cl)cc1`?
BoNT A protease: 0; Bead autofluor: 3725; BoNT-F LC inh: 3; Anthrax LF inh2: -5

Results for Cc1ccc(S(=O)(=O)CNC(=S)c2ccc3ccccc3c2)cc1 ?
BoNT A protease: inconclusive; Bead autofluor: 22964*; BoNT-F LC inh: 1; Anthrax LF inh2: -1

Results for Cc1ccccc1-c1ccc(=O)n(CC(=O)Nc2ccc(N3CCOCC3)cc2)n1 ?
BoNT A protease: inconclusive; Bead autofluor: 20524*; BoNT-F LC inh: -1; Anthrax LF inh2: -2

How did Cc1ccc(S(=O)(=O)CC2CSc3nc4ccccc4n32)cc1 (stereo not drawn) do in these assays?
BoNT A protease: -1; Bead autofluor: 10415; BoNT-F LC inh: -9; Anthrax LF inh2: -3

How did CSc1ncccc1C(=O)NCC(c1cccs1)N1CCOCC1 (stereo not drawn) do in these assays?
BoNT A protease: -3; Bead autofluor: inconclusive; BoNT-F LC inh: 7; Anthrax LF inh2: 7

Results for COc1ccc(NC(=O)c2ccccc2NC(=O)NC2CCCCC2)cc1 ?
BoNT A protease: 1; Bead autofluor: 23203*; BoNT-F LC inh: -2; Anthrax LF inh2: -4

How did O=C(NCCc1ccccc1)c1cc(S(=O)(=O)N2CCCC2)ccc1F do in these assays?
BoNT A protease: 1; Bead autofluor: 5354; BoNT-F LC inh: -5; Anthrax LF inh2: -1

Results for O=C(Nc1cccnc1)c1noc2c1CCCC2 ?
BoNT A protease: -11; Bead autofluor: 26961*; BoNT-F LC inh: -14; Anthrax LF inh2: -6

How did C[C@H](CO)N1C[C@H](C)[C@H](CN(C)C(=O)Nc2ccc(-c3cccs3)cc2)OCc2cnnn2CCCC1=O do in these assays?
BoNT A protease: 0; Bead autofluor: 2915; BoNT-F LC inh: 0; Anthrax LF inh2: -6

Results for O=C(c1ccc(S(=O)(=O)N2CCOCC2)cc1)N1CCCc2ccccc21 ?
BoNT A protease: -2; Bead autofluor: 17398*; BoNT-F LC inh: -3; Anthrax LF inh2: 2

Results for COCCNc1nc(C(C)(C)C)nc2c1nnn2Cc1ccccc1Cl ?
BoNT A protease: -2; Bead autofluor: 12170; BoNT-F LC inh: -12; Anthrax LF inh2: -1

Results for Cc1cc(C)nc(N2N=C(C(C)(C)C)CC2=O)n1 ?
BoNT A protease: inconclusive; Bead autofluor: 23425*; BoNT-F LC inh: -2; Anthrax LF inh2: 2

How did CN(C)c1nc(Oc2ccc(=O)n(-c3ccccc3)n2)nc(N2CCOCC2)n1 do in these assays?
BoNT A protease: inconclusive; Bead autofluor: 21946*; BoNT-F LC inh: 0; Anthrax LF inh2: 0

How did CCCC(=O)NC(c1ccco1)c1c(O)ccc2ccccc12 (stereo not drawn) do in these assays?
BoNT A protease: inconclusive; Bead autofluor: 24638*; BoNT-F LC inh: -2; Anthrax LF inh2: -1

How did COc1cc(C2Nc3ccc4ncccc4c3C3=C2C(=O)CC(C)(C)C3)cc(OC)c1O (stereo not drawn) do in these assays?
BoNT A protease: -1; Bead autofluor: 23335*; BoNT-F LC inh: 1; Anthrax LF inh2: 1

How did COc1cc2c(cc1OC)C1(NCC2)C(=O)Nc2ccccc21 (stereo not drawn) do in these assays?
BoNT A protease: -2; Bead autofluor: 16750*; BoNT-F LC inh: -5; Anthrax LF inh2: 0

How did Cc1nnc(N2CCCC(C(=O)Nc3cc(F)ccc3F)C2)c2nn(-c3ccccc3)c(C)c12 (stereo not drawn) do in these assays?
BoNT A protease: -1; Bead autofluor: 7361; BoNT-F LC inh: 4; Anthrax LF inh2: 1

Results for CC(=O)c1ccc(OC(=O)c2cccs2)cc1 ?
BoNT A protease: -3; Bead autofluor: 24802*; BoNT-F LC inh: -7; Anthrax LF inh2: -1

Results for Cc1sc2ncn(CC(=O)NCC(=O)N(C)C3CCCCC3)c(=O)c2c1C ?
BoNT A protease: 2; Bead autofluor: 22154*; BoNT-F LC inh: 2; Anthrax LF inh2: -3

How did Cn1c(-c2ccc(F)cc2)cnc1NCc1ccc(F)cc1 do in these assays?
BoNT A protease: 1; Bead autofluor: 3782; BoNT-F LC inh: -3; Anthrax LF inh2: 1

How did CCn1ncc(C2=NOC(C(=O)Nc3cc(OC)c(Cl)cc3OC)C2)c1C (stereo not drawn) do in these assays?
BoNT A protease: 2; Bead autofluor: 18923*; BoNT-F LC inh: 1; Anthrax LF inh2: -1

What do the screens show for `COc1ccc(CN2CCN(C(=O)c3ccccc3C(=O)c3ccccc3)CC2)cc1OC`?
BoNT A protease: 0; Bead autofluor: 4401; BoNT-F LC inh: -3; Anthrax LF inh2: 0

What do the screens show for `CCCc1ccc2oc(C(=O)NCc3nnc(C)o3)c(C)c2c1`?
BoNT A protease: 1; Bead autofluor: 6024; BoNT-F LC inh: 2; Anthrax LF inh2: 1

Results for Cc1ccc(Cn2nc(C)c(C(=O)NCC(c3ccc(F)cc3)N3CCOCC3)c2Cl)cc1 (stereo not drawn) ?
BoNT A protease: 0; Bead autofluor: 5611; BoNT-F LC inh: -11; Anthrax LF inh2: 0

How did O=C(O)c1ccc(COc2c(F)c(F)c(F)c(F)c2F)o1 do in these assays?
BoNT A protease: 2; Bead autofluor: 19586*; BoNT-F LC inh: 3; Anthrax LF inh2: -1

High-throughput results from PubChem BioAssay.
